# Laboratory results: PubChem BioAssay (NCI)
# Where “and” joins values, the source holds several entries; their conditions need not be identical. Equal entries are not always repeated. About 79,000 compounds went through this panel and 15% of them were active in at least one assay; those are over-represented in the sample as a whole. The source holds several records for some structures; these can differ, active in one and inactive in another. Calls of active or inactive are those of the source. Rule as the data show it: active = growth inhibition above about 70%; inactive = the rest.
# Legend:
# [1] = NCI Yeast Anticancer Drug Screen. Data for the rad52 strain (AID 147);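 also: 0% = growth of vehicle-treated control cultures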; conditions: S. cerevisiae rad52 mutant growth inhibition, stronger effect = higher value
# In short: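 Here a repair-compromised yeast strain receives each compound; its growth is then quantified and normalised to vehicle-only controls.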
# [2] = NCI Yeast Anticancer Drug Screen. Data for the wt1 strain (AID 149);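 also: 0% = growth of vehicle-treated wt1 cultures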; conditions: S. cerevisiae wt1 strain (SPY 50644) growth inhibition, stronger effect = higher value
# In short: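 Using yeast strain wt1, compound-induced growth inhibition was determined against vehicle-treated cultures.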
# [3] = NCI Yeast Anticancer Drug Screen. Data for the rad50EPP+ strain (AID 151);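 also: 0% = growth of vehicle-treated control cultures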; conditions: S. cerevisiae rad50 mutant strain, stronger effect = higher value
# In short: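 Read-out is yeast growth inhibition relative to vehicle; cells used were the rad50EPP+ strain.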
# [4] = NCI Yeast Anticancer Drug Screen. Data for the mgt1 strain (AID 153); conditions: S. cerevisiae mgt1 mutant growth inhibition, stronger effect = higher value
# In short: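 Measured: inhibition of mgt1 yeast growth by compound, normalized to vehicle-treated cultures.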
# [5] = NCI Yeast Anticancer Drug Screen. Data for the rad50 strain (AID 155);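 also: 0% = growth of vehicle-only cultures of the same strain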; conditions: S. cerevisiae rad50 strain growth inhibition, stronger effect = higher value
# In short: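 Relative growth inhibition (compound vs vehicle) was measured in yeast with a defined repair-gene alteration.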
# [6] = NCI Yeast Anticancer Drug Screen. Data for the mec2-1 strain (AID 157); conditions: S. cerevisiae mec2-1 strain, stronger effect = higher value
# In short: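 Using mec2-1 yeast: add compound, measure growth, express inhibition versus vehicle-treated cultures.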
# [7] = NCI Yeast Anticancer Drug Screen. Data for the sgs1 mgt1 strain (AID 161);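 also: 0% = growth of cultures given vehicle only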; conditions: S. cerevisiae sgs1 mgt1 strain, stronger effect = higher value
# In short: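 Yeast cells carrying a defined DNA-repair defect were exposed to test compounds. Growth inhibition was measured relative to vehicle-treated controls.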
# [8] = NCI Yeast Anticancer Drug Screen. Data for the CLN2oe strain (AID 163);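 also: 0% = growth of vehicle-only control cultures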; conditions: S. cerevisiae CLN2oe strain, stronger effect = higher value
# In short: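 Whole-cell yeast growth assay. A strain engineered for altered cell-cycle control received compound, and inhibition relative to vehicle-treated cultures was recorded.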
# [9] = NCI Yeast Anticancer Drug Screen. Data for the cln2 rad14 strain (AID 165);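 also: 0% = growth equal to vehicle treated cultures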; conditions: S. cerevisiae cln2 rad14 strain, stronger effect = higher value
# In short: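 Yeast strain cln2 rad14, bearing defects in cell cycle control and DNA repair, serves as the test system; values reflect growth inhibition compared with vehicle.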
# [10] = NCI Yeast Anticancer Drug Screen. Data for the bub3 strain (AID 167); conditions: S. cerevisiae bub3 mutant strain, stronger effect = higher value
# In short: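 Screening used yeast with an engineered genetic alteration affecting cell cycle control. Compound-exposed cultures were compared with vehicle cultures, and reduced growth was taken as inhibition.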
# [11] = NCI Yeast Anticancer Drug Screen. Data for the mlh1 strain (AID 171);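 also: 0% = growth of vehicle-treated control cultures of the same strain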; conditions: S. cerevisiae mlh1 strain growth inhibition, stronger effect = higher value
# In short: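 A yeast strain with a defined genetic lesion serves as the test organism. Cultures receive compound or vehicle, and growth is measured.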
# [12] = NCI Yeast Anticancer Drug Screen. Data for the sgs1 strain (AID 173);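 also: 0% = growth of vehicle-only control cultures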; conditions: S. cerevisiae sgs1 mutant, stronger effect = higher value
# In short: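 A genetically defined yeast mutant is incubated with the test compound, and its growth is compared to that of the same strain given vehicle.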
# [13] = NCI Yeast Anticancer Drug Screen. Data for the mlh1 rad18 strain (AID 175); conditions: S. cerevisiae mlh1 rad18 strain growth inhibition, stronger effect = higher value
# In short: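 Steps: expose repair-defective yeast to compound; measure growth; express inhibition against vehicle-treated controls.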
# [14] = NCI Yeast Anticancer Drug Screen. Data for the rad18 strain (AID 177); conditions: S. cerevisiae rad18 mutant growth inhibition, stronger effect = higher value
# In short: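 Measured value is growth inhibition of a yeast strain bearing a DNA repair alteration, referenced to vehicle-treated cells.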
# [15] = NCI Yeast Anticancer Drug Screen. Data for the rad14 strain (AID 159);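 also: 0% = growth of vehicle-treated control cultures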; conditions: S. cerevisiae rad14 strain growth inhibition, stronger effect = higher value
# In short: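 Screen for anticancer potential: a yeast strain altered in DNA damage repair is grown with compound, and reduced growth is quantified against vehicle controls.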
# [16] = at 5.0 µM (retest, dose inferred, filed as 0.5)
# [17] = at 50.0 µM (retest, dose inferred, filed as 5.0)
compound,measurement,setting,value
Cc1cc(N(CCOS(C)(=O)=O)CCOS(C)(=O)=O)ccc1C=Nc1ccc(-c2csc(-c3ccccc3)n2)c(Cl)c1,growth inhibition,[1]; at 1.2 µM,14% (inactive)
same,growth inhibition,[1]; at 3.7 µM,57% (inactive)
same,growth inhibition,[1]; at 11.0 µM,90% (active)
same,growth inhibition,[1]; at 33.0 µM,96% (active)
same,growth inhibition,[1]; at 100.0 µM,84% (active)
same,growth inhibition,[2]; at 1.2 µM,-26% (inactive)
same,growth inhibition,[2]; at 3.7 µM,-8% (inactive)
same,growth inhibition,[2]; at 11.0 µM,56% (inactive)
same,growth inhibition,[2]; at 33.0 µM,98% (active)
same,growth inhibition,[2]; at 100.0 µM,92% (active)
same,growth inhibition,[3]; at 1.2 µM,3% (inactive)
same,growth inhibition,[3]; at 3.7 µM,-1% (inactive)
same,growth inhibition,[3]; at 11.0 µM,13% (inactive)
same,growth inhibition,[3]; at 33.0 µM,62% (inactive)
same,growth inhibition,[3]; at 100.0 µM,85% (active)
same,growth inhibition,[4]; at 1.2 µM,13% (inactive)
same,growth inhibition,[4]; at 3.7 µM,43% (inactive)
same,growth inhibition,[4]; at 11.0 µM,81% (active)
same,growth inhibition,[4]; at 33.0 µM,98% (active)
same,growth inhibition,[4]; at 100.0 µM,92% (active)
same,growth inhibition,[5]; at 1.2 µM,2% (inactive)
same,growth inhibition,[5]; at 3.7 µM,28% (inactive)
same,growth inhibition,[5]; [16],53% (inactive) and 4% (inactive)
same,growth inhibition,[5]; at 11.0 µM,78% (active)
same,growth inhibition,[5]; at 33.0 µM,96% (active)
same,growth inhibition,[5]; [17],96% (active) and 94% (active)
same,growth inhibition,[5]; at 50.0 µM,93.2% (active)
same,growth inhibition,[5]; at 100.0 µM,91% (active)
same,growth inhibition,[6]; at 1.2 µM,-2% (inactive)
same,growth inhibition,[6]; at 3.7 µM,30% (inactive)
same,growth inhibition,[6]; [16],51% (inactive) and -1% (inactive)
same,growth inhibition,[6]; at 11.0 µM,85% (active)
same,growth inhibition,[6]; at 33.0 µM,97% (active)
same,growth inhibition,[6]; [17],97% (active)
same,growth inhibition,[6]; at 50.0 µM,97.1% (active)
same,growth inhibition,[6]; at 100.0 µM,92% (active)
same,growth inhibition,[7]; [16],20% (inactive) and 8% (inactive)
same,growth inhibition,[7]; [17],5% (inactive) and 97% (active)
same,growth inhibition,[7]; at 50.0 µM,82.8% (active) and 96.2% (active)
same,growth inhibition,[8]; at 1.2 µM,36% (inactive)
same,growth inhibition,[8]; at 3.7 µM,37% (inactive)
same,growth inhibition,[8]; at 11.0 µM,79% (active)
same,growth inhibition,[8]; at 33.0 µM,98% (active)
same,growth inhibition,[8]; at 100.0 µM,92% (active)
same,growth inhibition,[9]; [16],29% (inactive) and -6% (inactive)
same,growth inhibition,[9]; [17],-5% (inactive) and 95% (active)
same,growth inhibition,[9]; at 50.0 µM,82.8% (active) and 92.5% (active)
same,growth inhibition,[10]; at 1.2 µM,0% (inactive)
same,growth inhibition,[10]; at 3.7 µM,20% (inactive)
same,growth inhibition,[10]; [16],18% (inactive) and 0% (inactive)
same,growth inhibition,[10]; at 11.0 µM,76% (active)
same,growth inhibition,[10]; at 33.0 µM,97% (active)
same,growth inhibition,[10]; [17],-19% (inactive) and 95% (active)
same,growth inhibition,[10]; at 50.0 µM,81.4% (active) and 94% (active)
same,growth inhibition,[10]; at 100.0 µM,92% (active)
same,growth inhibition,[11]; at 1.2 µM,-1% (inactive)
same,growth inhibition,[11]; at 3.7 µM,25% (inactive)
same,growth inhibition,[11]; at 11.0 µM,80% (active)
same,growth inhibition,[11]; at 33.0 µM,97% (active)
same,growth inhibition,[11]; at 100.0 µM,90% (active)
same,growth inhibition,[12]; at 1.2 µM,10% (inactive)
same,growth inhibition,[12]; at 3.7 µM,22% (inactive)
same,growth inhibition,[12]; at 11.0 µM,82% (active)
same,growth inhibition,[12]; at 33.0 µM,97% (active)
same,growth inhibition,[12]; at 100.0 µM,92% (active)
same,growth inhibition,[13]; [16],86% (active) and 5% (inactive)
same,growth inhibition,[13]; [17],95% (active) and 96% (active)
same,growth inhibition,[13]; at 50.0 µM,95.2% (active)
same,growth inhibition,[14]; at 1.2 µM,58% (inactive)
same,growth inhibition,[14]; at 3.7 µM,83% (active)
same,growth inhibition,[14]; at 11.0 µM,94% (active)
same,growth inhibition,[14]; at 33.0 µM,97% (active)
same,growth inhibition,[14]; at 100.0 µM,89% (active)
CCCCCOC(=S)SC(=O)OCC,growth inhibition,[1]; at 1.2 µM,0% (inactive)
same,growth inhibition,[1]; at 3.7 µM,7% (inactive)
same,growth inhibition,[1]; at 11.0 µM,27% (inactive)
same,growth inhibition,[1]; at 33.0 µM,63% (inactive)
same,growth inhibition,[1]; at 100.0 µM,94% (active)
same,growth inhibition,[2]; at 1.2 µM,-4% (inactive)
same,growth inhibition,[2]; at 3.7 µM,-1% (inactive)
same,growth inhibition,[2]; at 11.0 µM,8% (inactive)
same,growth inhibition,[2]; at 33.0 µM,35% (inactive)
same,growth inhibition,[2]; at 100.0 µM,64% (inactive)
same,growth inhibition,[3]; at 1.2 µM,-3% (inactive)
same,growth inhibition,[3]; at 3.7 µM,9% (inactive)
same,growth inhibition,[3]; at 11.0 µM,18% (inactive)
same,growth inhibition,[3]; at 33.0 µM,30% (inactive)
same,growth inhibition,[3]; at 100.0 µM,36% (inactive)
same,growth inhibition,[4]; at 1.2 µM,-4% (inactive)
same,growth inhibition,[4]; at 3.7 µM,-2% (inactive)
same,growth inhibition,[4]; at 11.0 µM,6% (inactive)
same,growth inhibition,[4]; at 33.0 µM,37% (inactive)
same,growth inhibition,[4]; at 100.0 µM,92% (active)
same,growth inhibition,[5]; at 1.2 µM,1% (inactive)
same,growth inhibition,[5]; at 3.7 µM,32% (inactive)
same,growth inhibition,[5]; [16],20% (inactive)
same,growth inhibition,[5]; at 11.0 µM,51% (inactive)
same,growth inhibition,[5]; at 33.0 µM,84% (active)
same,growth inhibition,[5]; [17],95% (active)
same,growth inhibition,[5]; at 50.0 µM,98% (active)
same,growth inhibition,[5]; at 100.0 µM,95% (active)
same,growth inhibition,[15]; at 1.2 µM,-5% (inactive)
same,growth inhibition,[15]; at 3.7 µM,-4% (inactive)
same,growth inhibition,[15]; at 11.0 µM,12% (inactive)
same,growth inhibition,[15]; at 33.0 µM,42% (inactive)
same,growth inhibition,[15]; at 100.0 µM,92% (active)
same,growth inhibition,[7]; [16],33% (inactive)
same,growth inhibition,[7]; [17],97% (active)
same,growth inhibition,[7]; at 50.0 µM,97.7% (active)
same,growth inhibition,[8]; at 1.2 µM,-7% (inactive)
same,growth inhibition,[8]; at 3.7 µM,-6% (inactive)
same,growth inhibition,[8]; at 11.0 µM,-7% (inactive)
same,growth inhibition,[8]; at 33.0 µM,1% (inactive)
same,growth inhibition,[8]; at 100.0 µM,30% (inactive)
same,growth inhibition,[9]; [16],9% (inactive)
same,growth inhibition,[9]; [17],53% (inactive)
same,growth inhibition,[9]; at 50.0 µM,64.8% (inactive)
same,growth inhibition,[10]; at 1.2 µM,2% (inactive)
same,growth inhibition,[10]; at 3.7 µM,6% (inactive)
same,growth inhibition,[10]; [16],55% (inactive)
same,growth inhibition,[10]; at 11.0 µM,40% (inactive)
same,growth inhibition,[10]; at 33.0 µM,82% (active)
same,growth inhibition,[10]; [17],96% (active)
same,growth inhibition,[10]; at 50.0 µM,96.8% (active)
same,growth inhibition,[10]; at 100.0 µM,94% (active)
same,growth inhibition,[12]; at 1.2 µM,-3% (inactive)
same,growth inhibition,[12]; at 3.7 µM,4% (inactive)
same,growth inhibition,[12]; at 11.0 µM,45% (inactive)
same,growth inhibition,[12]; at 33.0 µM,90% (active)
same,growth inhibition,[12]; at 100.0 µM,97% (active)
same,growth inhibition,[13]; [16],43% (inactive)
same,growth inhibition,[13]; [17],96% (active)
same,growth inhibition,[13]; at 50.0 µM,96.6% (active)
same,growth inhibition,[14]; at 1.2 µM,-5% (inactive)
same,growth inhibition,[14]; at 3.7 µM,5% (inactive)
same,growth inhibition,[14]; at 11.0 µM,33% (inactive)
same,growth inhibition,[14]; at 33.0 µM,90% (active)
same,growth inhibition,[14]; at 100.0 µM,98% (active)
